Data on 40 compounds can be found in PubChem BioAssay (Tox21).

SMILES strings stand for the structures. Where “and” joins values, the source holds several entries; their conditions need not be identical. Equal entries are not always repeated. Records with an inconclusive call do not appear. Where a call stands in place of a potency, no number is given. The source holds several records for some structures; these can differ, active in one and inactive in another. Calls of active or inactive are those of the source. The call rests on the fitted dose curve; in most records, active means well fitted cell-killing curve with a large enough effect in the repeat runs; inconclusive means weak or mixed curves, or effect the other way; inactive means flat fitted curve, though single readings scatter.
Potency means the concentration at half of the fitted maximal effect.

The nature of this assay: Nuclear factor erythroid 2-related factor 2/antioxidant responsive element (Nrf2/ARE) small molecule agonists: qHTS cell viability counter screen in human keratinocytes (AID 1919968). Further: nearly all actives have a fitted effect of over 55% in size. The following applies: KeratinoSens HaCaT ARE cells viability, CellTiter-Fluor, 24 h; series mostly up to 92.4 µM. In outline:
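Viability counter-screen: KeratinoSens reporter cells, DMSO-delivered compounds, 23 h at 37 C, CellTiter-Fluor fluorescence.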
In general terms: Quantitative high-throughput screening tests each substance at several concentrations.
`CCCCCCCCCCCC[N+](C)(C)C`: the Potency was 48.4 µM (active) and 30.6 µM (active) and 48.6 µM (active). As to `O=C1CCCCCCCCCCC1`, the Potency result is “inactive”. Then `CC(=O)[C@H]1CC[C@H]2[C@@H]3CC=C4C[C@@H](O)CC[C@]4(C)[C@H]3CC[C@]12C`, with “inactive”; and `O=C1O[C@H](CO)[C@@H](O)[C@H](O)[C@H]1O`, with “inactive”; and `Brc1nc2ccccc2s1`, with “inactive”. With `Oc1ccc2ccccc2c1N=Nc1ccccc1`, the Potency entry was “inactive”.

As for `Nc1cc([N+](=O)[O-])ccc1C(=O)O`, the Potency result is “inactive”. `CCCCCCCCCCCCCC[N+](C)(C)Cc1ccccc1`: the Potency was 24.7 µM (active) and 13.3 µM (active) and 12.6 mM (active). The result for `CCCCCCCCOc1ccc(C(=O)c2ccccc2)c(O)c1` reads “inactive”; that for `Clc1ccc(Cl)c(Cl)c1Cl`, “inactive”; that for `COc1ccc(C(Cl)=C(c2ccc(OC)cc2)c2ccc(OC)cc2)cc1`, “inactive”. Consider `CCCCC1(COC(=O)CCC(=O)O)C(=O)N(c2ccccc2)N(c2ccccc2)C1=O`, for which the Potency result is “inactive”. Then `CN(C)CCCN`, with “inactive”. The result for `C=C(C)C(=O)O[C@H]1C[C@@H]2CC[C@@]1(C)C2(C)C` reads 1.21 µM (active) and inactive; that for `C=CCOC(=O)c1ccccc1C(=O)OCC=C`, “inactive”. As for `CC(=O)c1ccc(S(=O)(=O)NC(=O)NC2CCCCC2)cc1`, the Potency entry is “inactive”. The result for `CCC(O)OC(O)CC` (stereo not given) reads “inactive”; that for `COCCOC(=O)c1ccccc1C(=O)OCCOC`, “inactive”. `CC(C)CC(=O)CC(C)CC(C)C` (stereo not given): the Potency entry was “inactive”.

Turning to `O=c1n(CC2CO2)c(=O)n(CC2CO2)c(=O)n1CC1CO1` (stereo not given), the Potency entry was “inactive”. `O=C(/C=C/C=C/c1ccc2c(c1)OCO2)N1CCCCC1`: the Potency entry is “inactive”. The result for `Cc1cc(Cc2ccc(N)c(C)c2)ccc1N` reads “inactive”; that for `CCC[C@H](N[C@@H](C)C(=O)N1[C@H](C(=O)O)C[C@@H]2CCCC[C@@H]21)C(=O)OCC`, “inactive”.

As to `c1ccc2c(c1)Cc1ccccc1-2`, the Potency entry was “inactive”.

With `CCCOC(=O)NCCCN(C)C`, the Potency result was “inactive”.

In the case of `CCCCOC(=O)CC(CC(=O)OCCCC)(OC(C)=O)C(=O)OCCCC`, the Potency result was “inactive”.

For the compound `C=CC[N+](C)(C)CC=C`, the Potency result is “inactive”. The result for `CC(O)COCC(C)O` (stereo not given) reads “inactive”; that for `CCCCC/C=C\C/C=C\CCCCCCCC(=O)OC`, “inactive”; that for `Nc1ncnc2nc[nH]c12`, “inactive”. Then `Cc1ccc(N)c(S(=O)(=O)O)c1`, with “inactive”; and `NCCOCCO`, with “inactive”; and `CC(=O)Oc1ccc(C)cc1`, with “inactive”. The result for `O=S1(=O)CCCO1` reads “inactive”; that for `C=C(C)C(=O)OCC(CC)(COC(=O)C(=C)C)COC(=O)C(=C)C`, “inactive”. For the compound `O=[N+]([O-])c1cccc(Cl)c1`, the Potency result was “inactive”. As for `CCOCC(=O)O`, the Potency result is “inactive”. Then `C=CCc1ccc(OC)c(OC)c1`, with “inactive”. In the case of `Clc1ccccn1`, the Potency entry is “inactive”.

For `Cc1cccc([N+](=O)[O-])c1C`, the Potency entry is “inactive”.
